# According to PubChem BioAssay AID493191 (Broad Institute, 2011):
# Screen size: about 1,300 compounds; about 330 (25%) were called active. Not all results are given here. Potency and affinity values are given separately. Values without a mark were called inactive. How the calls were made is not given here.
# Assay: MALME3 melanoma cell viability loss, dose response, orthogonal assay for MITF inhibitor project, CellTiter-Glo, cherry-picked (AID 493191)
# Details: CellTiter-Glo luminescence, 24 h; series mostly up to 35 µM; activity change, negative = inhibition: at the top concentration
row,Structure (SMILES),"activity change, negative = inhibition [%]"
1,Cc1ccc(C(=O)C[n+]2cc(-c3ccc(C)cc3)n3c2CCCCC3)cc1,-45
2,Cc1ccc(C(=O)NC2=NCCS2)cc1Cl,-3.46
3,C=CC[n+]1c(-c2ccc(C)cc2)csc1Nc1ccc(NC(C)=O)cc1,3.35
4,CCOc1ccc2nc(NC(=O)Cc3cccs3)sc2c1,3.36
5,CC(C)(CO)NC(=O)c1ccc2nc(Cc3cccc(Cl)c3)oc2c1,-0.565
6,Cc1nn(C)cc1/C=C/C(=O)c1cccs1,11
7,CCOc1ccc(-n2c(-c3ccc(Br)cc3)c[n+]3c2CCCCC3)cc1,-27.9
8,O=C1c2ccccc2C(=O)N1CCSc1ccccc1,0.331
9,COc1cccc(NC(=O)Nc2cccc(C(=O)O)c2)c1,-7.18
10,COc1cc(OC)cc(C(=O)Nc2ccc3c(c2)OCCO3)c1,-37.2
11,CCN(C(=O)c1ccco1)c1nc(-c2ccc(OC)cc2)cs1,1.88
12,COc1cc2c(cc1O)C(SC)=NC(C)(C)C2,-2.97
13,CC(C)c1ccc(/C=N/Nc2ccc(C(=O)O)cc2)cc1,5.55
14,CCN1c2ccccc2NC2C1C(C(C)=O)C(=O)N2c1ccc(Cl)cc1 (configuration not stated),-8.47
15,Cc1nc(NCCOc2ccccc2)sc1C(=O)Nc1ccccc1,-14.8
16,CCOC(=O)c1sc(-c2ccccc2)cc1N,-45.5
17,CCOC(=O)c1c(C)[nH]c(C)c1C(=O)COC(=O)c1ccc([N+](=O)[O-])s1,-39.1
18,COc1ccc(C)cc1Nc1nc(N)c2cc(OC)c(OC)cc2n1,10.8
19,CC(C)CC(=O)NC(c1cccs1)c1ccc2cccnc2c1O (configuration not stated),-25.5
20,N/C(=N\OC(=O)c1ccncc1)c1cccc([N+](=O)[O-])c1,2.54
21,Cc1c(C#N)c(NC(=O)CCl)n(Cc2ccccc2)c1C,-33.6
22,Fc1cccc(Cl)c1CSc1nnc(-c2ccncc2)o1,7.71
23,Cc1ccc(OCC(=O)Nc2ccccc2F)cc1,2.26
24,CC(=O)N/C(N)=N/c1nc(=O)c2ccccc2s1,1.17

row,Structure (SMILES),"activity change, negative = inhibition [%]"
1,NC(=O)c1c(NC(=O)c2cccnc2)sc2c1CCCCC2,4.25
2,CCOc1ccc(N/C=C/C(=O)c2ccc(OC)c(OC)c2)cc1,-6.29
3,OCCNc1c2ccccc2nc2ccccc12,-5.45
4,Clc1ccc(-c2noc(CN3CCOCC3)n2)cc1,6.68
5,NNC(=O)Cn1c(SCc2ccccc2)nc2ccccc21,5.17
6,COc1ccc(N/C=C\C(=O)c2ccc3ccccc3c2)cc1,1.62
7,O=C(Nc1ccc([N+](=O)[O-])cc1)c1ccccc1,11.7
8,COc1ccc(-c2csc(Nc3ccccn3)n2)cc1OC,-15.7
9,Cc1ccccc1NCc1nc2ccccc2n1C,-24.4
10,O=C(c1cc2ccccc2oc1=O)N1CCN(c2ncccn2)CC1,-25.8
11,N#C/C(=C\c1ccc(OCc2ccc(C(=O)O)cc2)cc1)C(=O)N1CCOCC1,-7.69
12,CCN1CCN(c2ccc(Nc3ccnc4ccccc34)cc2)CC1,-36
13,N#Cc1nc(/C=C/c2ccccc2)oc1NCCCN1CCOCC1,-3.05
14,CCn1c(C)cc(C(=O)CN2C(=O)c3ccccc3S2(=O)=O)c1C,8.52
15,Cc1ccc(SCc2cn3cc(Cl)ccc3n2)cc1,-21.6
16,Cc1ccc(-c2c[n+](Cc3cccc(Cl)c3)c3n2CCC3)cc1,-10.3
17,CC(OC(=O)c1ccc([N+](=O)[O-])s1)C(=O)NC1CCCCC1C (configuration not stated),-15
18,CCN(CC(=O)Nc1ccc2c(c1)OCCO2)C(=O)c1ccc([N+](=O)[O-])s1,2.27
19,Nc1nc2ccccc2n1/N=C/c1ccc(-c2ccccc2)o1,-1.36
20,CCOC(=O)Cn1c(=NC(=O)c2ccc([N+](=O)[O-])s2)sc2ccccc21,-16.7
21,O=[N+]([O-])c1ccc(/C=N/n2c(CO)nc3ccccc32)s1,-47.3
22,C=CCn1c(C)cc(C(=O)CN2C(=O)c3ccccc3S2(=O)=O)c1C,8.23
23,Cn1c(/C=C/c2cccc([N+](=O)[O-])c2)c([N+](=O)[O-])c(=O)n(C)c1=O,-1.13
24,Nc1ccc(-c2cc3ccccc3c(=O)o2)cc1,-6.34

row,Structure (SMILES),"activity change, negative = inhibition [%]"
1,Cn1c(COc2ccccc2Br)nc2ccccc21,-8.31
2,O=C(CN1CCCCC1)Nc1scc2c1c(=O)oc1ccccc12,9.74
3,CCc1ccc(-c2cc(C(=O)Nn3cnnc3)c3ccccc3n2)cc1,-34.7
4,Cc1cn(CCC(=O)Nc2ccccc2N2CCOCC2)c2ccccc12,0.439
5,O=C(Nc1ccccc1N1CCOCC1)c1ccc([N+](=O)[O-])o1,-33
6,FC(F)(F)Oc1ccc(-c2cn3cccnc3n2)cc1,9.48
7,CCN(CCO)c1ccc(N=Nc2cc(C)[nH]n2)cc1,1.47
8,COc1cc(/C=C/C(=O)c2ccc3c(c2)OCCO3)cc(Br)c1OCC(=O)N(C)C,-25.1
9,COCc1cc(C)nc2sc(C(=O)Nc3ccc(OC)cc3)c(N)c12,18
10,Cc1ccccc1-c1nc(CN2CCC(C(=O)NCCCN3CCCC(C)C3)CC2)c(C)o1 (configuration not stated),-24.7
11,Cc1cc(C)c2nc(N3CCC(C(=O)NCCCN4CC(C)CC(C)C4)CC3)sc2c1 (configuration not stated),-1.77
12,COc1cc(-c2nnc(-c3ccco3)o2)ccc1OCc1ccccc1,2.69
13,COc1ccc(-c2nc(-c3ccccc3OC)no2)cc1OC,10.9
14,COc1ccc(-c2nc3n(c2C)Cc2ccccc2-3)cc1,-13.5
15,Cn1nnnc1Sc1ncnc2scc(-c3ccc[nH]3)c12,-24.7
16,S=c1[nH]nc(-c2ccco2)n1/N=C/C(Cl)=C/c1ccccc1,-8.95
17,Cc1ccc2nc(-c3cccnc3)oc2c1,-3.42
18,O=C(Nc1ccccc1Cl)c1cc(=O)c2ccccc2o1,1.46
19,O=C(Nc1ccc(-c2nc3ncccc3o2)cc1)c1ccc([N+](=O)[O-])o1,-49.7
20,Oc1cc(NCc2cccnc2)ccc1-c1nc2ccccc2o1,-0.708
21,CC(=NNC(=S)N1CCN(c2ccccn2)CC1)c1nccs1,-16.1
22,Oc1c(Cl)cc(Cl)cc1/C=N/Nc1ncc(Br)cn1,-18.3
23,CC(C)(C)C1CCC(OC(=O)CN2CCCCC2)CC1 (configuration not stated),-13.2
24,Cc1ccc(NC(=O)Nc2ccccc2)nc1,-5.49

row,Structure (SMILES),"activity change, negative = inhibition [%]"
1,COc1cc(C2C(C#N)=C(N)Oc3cc(N(C)C)ccc32)cc2c1OCO2 (configuration not stated),11.2
2,Cc1ccc(/C=c2/sc3n(c2=O)CCCN=3)o1,0.622
3,O=C(Cn1cc(/C=C\[N+](=O)[O-])c2ccccc21)Nc1ccccc1,-28.1
4,Cc1cc(/C=C2\Sc3ccccc3N2C)cc(C)[n+]1CC1CCCO1 (configuration not stated),-44.9
5,O=C(O)c1cccc(COc2ccccc2Cl)c1,-4.79
6,COc1cc(C(=O)N/N=C(\c2ccccc2)c2ccccn2)cc(OC)c1OC,-45.1
7,Cc1ccc2c(c1)COc1c3ccc(C(=O)O)cc3nn1-2,-23.7
8,CCOc1cc(/C=N/Nc2cccc(C(=O)O)c2)ccc1OC(=O)c1ccccc1,7.73
9,CCOc1cc(/C=C2/NC(=S)NC2=O)ccc1OCc1ccc([N+](=O)[O-])cc1,-0.568
10,COc1cc(/C=N/NS(=O)(=O)c2ccc(C)cc2)ccc1OCc1cccc(C(=O)O)c1,19.6
11,COc1cc(/C=N/NS(=O)(=O)c2ccc3ccccc3c2)ccc1OCc1ccc(C(=O)O)cc1,8.79
12,Cc1cc(/C(N)=N/OC(=O)c2ccc(Cl)cc2)no1,-16.9
13,CCCCN=C(C)c1c(O)c2ccccc2oc1=O,4.39
14,CC(C)(C)c1ccc(/C=N/Nc2ccc(C(=O)O)cc2)cc1,-11.8
15,Cc1ccc(/C=N/Nc2ccc(C(=O)O)cc2)s1,-3.96
16,Cc1csc(NC(=O)Cc2c(F)cccc2Cl)n1,-9
17,Cc1cc(C)n(CCC(=O)N/N=C/c2c(O)ccc3ccccc23)n1,-29.7
18,Cc1ccc(-n2[nH]c(=O)c(-c3ccccn3)c2C)cc1,-6.77
19,Cc1cccc(N(O)C(=O)Nc2cccc(Cl)c2)c1,1.36
20,Cn1c(COc2ccccc2)nc2ccccc21,-6.2
21,COc1ccc(NCc2nc3ccccc3n2C)cc1,-16.2
22,CCOC(=O)/C=c1\s/c(=C\c2ccc3cc(OC)ccc3c2)c(=O)n1CC(=O)NCC1CCCO1 (configuration not stated),-15.3
23,O=C(COC(=O)CCN1C(=O)/C(=C\C=C\c2ccccc2)SC1=S)Nc1cc(F)ccc1F,8.66
24,O=C(Nc1ccccn1)c1ccc(Br)s1,-6.52

row,Structure (SMILES),"activity change, negative = inhibition [%]"
1,N=c1n(CC(=O)c2ccc(Br)cc2)c2ccccc2n1Cc1ccccc1,-44.7
2,O=C(CCl)N1c2ccccc2SCC1c1ccccc1 (configuration not stated),-6.94
3,COc1ccc(COC(=O)c2n[nH]c3ccccc23)cc1F,-0.544
4,CC(=O)N(\C=C/C=C/C=C1\Sc2ccccc2C1=O)c1ccccc1,-36
5,Nc1c(-c2ccc(Cl)cc2)nnn1-c1ccccc1,3.95
6,CCSc1nc2c(cnn2-c2ccccc2)c(=O)n1N,0.098
7,COc1cc2c(cc1OC)C(SC)=NC1(CCCC1)C2,-27.5
8,CN(C)c1ccc(/C=C(\C#N)c2ccccn2)cc1,-27.7
9,N=c1n(CC(=O)c2ccc([N+](=O)[O-])cc2)c2ccccc2n1Cc1ccccc1Cl,-16.3
10,O=C(C[n+]1cccc2ccccc21)c1ccc([N+](=O)[O-])cc1,-4.13
11,O=C(/C=C/NNC(=O)c1ccccc1)c1ccc([N+](=O)[O-])cc1,-24.7
12,Cc1ccccc1Cn1c(=N)n(CC(=O)c2ccc([N+](=O)[O-])cc2)c2ccccc21,-24.4
13,Cc1ccccc1C(=O)O/N=C(\N)c1ccc([N+](=O)[O-])cc1,-1.73
14,CCN1CCN(/C=N/c2nc3c(s2)CCCC3)CC1,-10.3
15,CC(Oc1cccc(Br)c1)C(=O)NNC(=O)c1ccccn1 (configuration not stated),-14.8
16,Cc1cnn(C(=S)NCCc2ccccc2)c1,-12.5
17,O=C(Cn1cnc2c(oc3ccccc32)c1=O)c1ccccc1,-2.47
18,CCCCOC(=O)c1[nH]c(C)c(C(=O)OC)c1C,9.39
19,CCOC(=O)c1c(NC(C)=O)sc2c(OCC(O)CNC(C)(C)C)c(Br)ccc12 (configuration not stated),-21.4
20,CC(/C=N/NC(=O)c1cc(-c2ccncc2)nc2ccccc12)=C\c1ccco1,-0.754
21,O=C(CCC1CCCN(C(=O)c2cc3ccccc3o2)C1)NCc1ccc(F)c(F)c1 (configuration not stated),-4.04
